Source: PubChem (several laboratories)
Compounds with a hit are over-represented: about 0.67% of the library has one in this group of screens.
BH1578 lux ind: inducers of Vibrio cholerae quorum light production without autoinducers, primary screen, BH1578 luxS cqsA deficient, single point. V. cholerae BH1578 lux reporter, luminescence, 6 h. activation, % at 18.7 µM. 0.16% of 350,000 active; in the data active = activation mostly above about 9.7%, no sharp cut-off
RN4220 kill: growth inhibition of S. aureus RN4220, primary screen, OD600. 16 h. inhibition, % (no concentration beside the values). 0.33% of 330,000 active; in the data active = inhibition above about 85%;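 note: plate controls were untreated cells for no effect and reference antibiotic for full effect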
TcdB GH inh: TcdB glycohydrolase inhibitors, primary screen, biochemical, single point, plate reader; AID 652162, 2013; 0.24% of 350,000 active; TcdB glycohydrolase enzymatic assay; inhibition, % at 9.99 µM; in the data active = inhibition above about 10%
Target sequence (P18177 whole entry, looked up): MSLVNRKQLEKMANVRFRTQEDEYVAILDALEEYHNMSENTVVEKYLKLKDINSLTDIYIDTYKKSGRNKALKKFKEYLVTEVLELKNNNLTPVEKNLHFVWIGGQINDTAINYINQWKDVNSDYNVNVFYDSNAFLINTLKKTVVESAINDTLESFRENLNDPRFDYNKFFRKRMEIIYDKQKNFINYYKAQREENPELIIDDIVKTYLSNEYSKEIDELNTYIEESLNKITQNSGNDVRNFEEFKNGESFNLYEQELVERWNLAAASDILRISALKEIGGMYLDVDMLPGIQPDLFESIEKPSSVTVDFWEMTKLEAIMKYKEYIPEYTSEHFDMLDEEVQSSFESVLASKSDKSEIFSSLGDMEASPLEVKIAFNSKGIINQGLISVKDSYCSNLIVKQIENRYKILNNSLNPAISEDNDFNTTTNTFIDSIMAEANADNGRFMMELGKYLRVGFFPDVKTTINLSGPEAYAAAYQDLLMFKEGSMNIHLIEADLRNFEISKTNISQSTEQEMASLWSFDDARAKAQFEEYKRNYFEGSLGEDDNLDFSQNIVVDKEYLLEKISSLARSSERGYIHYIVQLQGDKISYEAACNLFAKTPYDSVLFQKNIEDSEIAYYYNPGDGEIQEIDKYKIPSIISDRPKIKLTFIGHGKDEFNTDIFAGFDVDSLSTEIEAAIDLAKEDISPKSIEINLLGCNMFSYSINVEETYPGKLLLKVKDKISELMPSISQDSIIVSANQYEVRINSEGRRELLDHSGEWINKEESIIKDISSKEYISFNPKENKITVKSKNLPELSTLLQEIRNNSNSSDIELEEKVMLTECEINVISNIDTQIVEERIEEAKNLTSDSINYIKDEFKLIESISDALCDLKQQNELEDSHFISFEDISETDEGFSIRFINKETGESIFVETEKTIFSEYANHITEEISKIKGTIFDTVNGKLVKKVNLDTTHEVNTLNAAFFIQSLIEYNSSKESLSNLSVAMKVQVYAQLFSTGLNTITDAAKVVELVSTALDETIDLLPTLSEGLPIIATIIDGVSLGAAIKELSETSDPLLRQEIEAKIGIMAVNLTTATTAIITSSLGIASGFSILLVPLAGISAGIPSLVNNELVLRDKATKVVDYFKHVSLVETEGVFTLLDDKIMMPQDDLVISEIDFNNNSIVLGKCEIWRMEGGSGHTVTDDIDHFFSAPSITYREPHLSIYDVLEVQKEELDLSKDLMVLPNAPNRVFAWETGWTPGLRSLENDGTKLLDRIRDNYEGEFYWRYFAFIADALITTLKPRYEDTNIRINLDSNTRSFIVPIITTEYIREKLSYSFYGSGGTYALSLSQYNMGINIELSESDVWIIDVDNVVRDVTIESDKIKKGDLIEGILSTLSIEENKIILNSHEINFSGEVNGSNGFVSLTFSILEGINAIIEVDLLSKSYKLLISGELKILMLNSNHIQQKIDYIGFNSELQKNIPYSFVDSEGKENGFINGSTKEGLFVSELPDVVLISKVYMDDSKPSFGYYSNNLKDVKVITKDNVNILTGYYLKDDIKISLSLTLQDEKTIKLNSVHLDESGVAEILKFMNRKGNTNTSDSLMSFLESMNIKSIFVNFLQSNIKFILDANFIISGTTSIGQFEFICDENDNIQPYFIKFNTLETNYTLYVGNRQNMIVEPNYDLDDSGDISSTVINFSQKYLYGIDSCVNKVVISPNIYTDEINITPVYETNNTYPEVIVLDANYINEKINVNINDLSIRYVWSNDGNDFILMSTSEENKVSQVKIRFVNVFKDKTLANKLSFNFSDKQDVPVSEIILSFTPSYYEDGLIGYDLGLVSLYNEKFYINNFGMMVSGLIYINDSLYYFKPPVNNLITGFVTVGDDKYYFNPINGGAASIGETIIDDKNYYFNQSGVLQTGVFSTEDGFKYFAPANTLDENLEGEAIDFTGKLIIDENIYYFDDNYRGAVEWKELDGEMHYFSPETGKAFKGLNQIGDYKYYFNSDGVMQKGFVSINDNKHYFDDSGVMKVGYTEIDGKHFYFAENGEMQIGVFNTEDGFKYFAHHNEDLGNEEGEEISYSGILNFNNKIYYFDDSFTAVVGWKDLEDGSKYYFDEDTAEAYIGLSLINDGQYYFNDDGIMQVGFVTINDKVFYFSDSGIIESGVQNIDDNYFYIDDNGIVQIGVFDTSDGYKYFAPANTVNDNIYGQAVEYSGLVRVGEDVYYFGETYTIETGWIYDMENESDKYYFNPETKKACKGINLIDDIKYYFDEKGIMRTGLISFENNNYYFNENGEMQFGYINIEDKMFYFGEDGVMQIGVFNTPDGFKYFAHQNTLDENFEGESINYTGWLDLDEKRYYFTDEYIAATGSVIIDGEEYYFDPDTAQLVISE
ugtP null kill: growth inhibition of ugtP-null S. aureus, primary screen, RN4220 ugtP deletion, OD600; 16 h; growth inhibition, % (no concentration beside the values); 0.54% of 330,000 active; AID 1259309, 2017; in the data active = growth inhibition above about 68%;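 note: plate controls were untreated wells for no effect and antibiotic for full effect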
* marks the source's active call; other numbers are inactive results; i = inactive; . = not tested or not shown.

SMILES	BH1578 lux ind	RN4220 kill	TcdB GH inh	ugtP null kill
COc1ccc(C2=NN(c3nc4ccccc4s3)C(=O)C2=CN(C)C)cc1	.	10	.	6
CCN1CCN(Cc2ccc(NC(=O)c3cc(NC(=O)C(=O)c4c[nH]c5ccccc45)cc(OC)c3)cc2C(F)(F)F)CC1	0	58	0	22
O=C(Nc1ccccc1)C1=CC(c2ccccc2)CC(OCc2ccc(CO)cc2)O1 (stereo not given)	.	3	.	3
C=CCc1cc(C=O)cc(OCC)c1OCc1ccc(Cl)cc1	i	-17	1	99*
CN1CCN(C(CNC(=O)c2ccc(Br)o2)c2ccc(F)cc2)CC1 (stereo not given)	-2	4	12*	7
CC(=O)c1ccc(C(=O)Nc2nnc(-c3ccc(Cl)cc3)o2)cc1	.	98*	-6	99*
COc1ccc(C(=O)NNC(=S)NC(=O)c2cc(-c3ccccc3)nc3ccccc23)cc1	-1	84	.	22
C[C@]12CCC(=O)C=C1CCC1C2C(=O)C[C@]2(C)C(=O)CCC12 (stereo not given in full)	.	10	.	5
O=c1cc[nH]c2c1ccc1c(=O)cc[nH]c12	0	1	-18	2
Cc1cc(C)cc(N=C2NC(=O)CS2)c1	0	1	13*	0
Cc1ccc(C)c2c1cc(C)c1nnc(SCC(=O)NCc3ccc4c(c3)OCO4)n12	0	-10	10*	10
Cc1ccc(NC(=O)CN2C(=O)NC(=Cc3ccco3)C2=O)cc1	.	6	.	8
c1ccc(C2CNCCN2CCc2cccc3ccccc23)cc1 (stereo not given)	.	-10	.	-6
CC1=C(C(=O)OCC2CCCO2)C(c2coc3ccccc3c2=O)C2=C(CCCC2=O)N1 (stereo not given)	5	6	13*	5
CCOC(=O)/C=C(\C)Sc1cc(O)c2ccccc2c1O	i	97*	0	93*
CCN1C(=O)C2C(c3ccc(-c4ccc(F)cc4)c(OC)c3)N3CCC[C@@]3(C(=O)OC)C2C1=O (stereo not given in full)	.	-2	.	3
CCC(C)NC(=O)CSc1nnc(-c2cc(-c3ccc(C)cc3)nc3ccccc23)n1N (stereo not given)	40*	-7	.	7
O=C(Nc1nc(-c2ccc(Cl)s2)cs1)c1cccs1	i	54	.	99*
c1ccc(C2OC3c4cccc5cccc(c45)C3N2c2ccccc2)cc1 (stereo not given)	i	-6	.	84*
c1ccc(CSc2ncnc3c2cnn3Cc2ccccc2)cc1	.	-4	.	97*
CCOC(=O)C1C2COc3cc(OC)ccc3C2N2C(=O)c3cc(F)ccc3NC(=O)[C@@]12C (stereo not given in full)	.	-1	.	-3
COc1ccccc1N1CCN(N=Cc2ccc([N+](=O)[O-])cc2)CC1	.	8	.	17
CCCOC(=O)c1ccc(-[n+]2c(-c3ccccc3)cc(-c3ccccc3)cc2-c2ccccc2)cc1	-10	101*	0	100*
O=C(O)c1ccc2c(c1)C(=O)N(c1cccc3ccccc13)C2=O	83*	0	0	17
Nc1ccc2c3c(cccc13)-c1ccccc1-2	i	71	1	85*
SMILES	BH1578 lux ind	RN4220 kill	TcdB GH inh	ugtP null kill
CN(Cc1ccccc1)C(=O)NC1CCCCC1	-1	4	.	-1
CCN1C(=O)C2C(c3ccc(SC4CCCCC4)c(OC)c3)N[C@@](Cc3ccccc3)(C(=O)OC)C2C1=O (stereo not given in full)	.	-1	.	2
COc1ccc(C=NN2C(=O)CSC2=S)cc1Br	.	10	.	-12
Cc1onc(-c2c(Cl)cccc2Cl)c1COC(=O)c1ccc(Cl)cc1	0	5	-1	89*
CC(=O)Nc1ccc(S(=O)(=O)N2CCSC2c2ccc(Cl)cc2)cc1 (stereo not given)	i	-4	.	-6
Cc1ccc(OCC(=O)c2c(O)c3ccccc3oc2=O)cc1C	2	58	.	58
Cc1cccnc1Nc1nc(-c2ccccc2)cs1	i	-2	-1	25
O=C(O)c1cc(-c2ccc(/C=C3/SC(=S)N(Cc4ccccc4)C3=O)o2)ccc1Cl	0	97*	-1	101*
COc1ccc(/C=C/C2=CCN(C)CC2)cc1	-1	2	-1	9
COc1ccc(S(=O)(=O)N2CCCC2CNC(=O)C(=O)Nc2ccc(C)cc2)cc1 (stereo not given)	0	3	-1	4
Nc1nc(Nc2ccccc2)n[nH]1	-1	3	13*	2
Cn1c(=O)c2[nH]c(=S)n(Cc3ccccc3)c2n(C)c1=O	.	6	50*	5
CCCOc1ccc(C(=O)NC(=S)N2CCN(c3cc4c(cc3F)c(=O)c(C(=O)O)cn4CC)CC2)cc1	0	44	-2	96*
CSc1ccc(CN(C)CC(=O)Nc2ccc(C)cc2Br)cc1	0	8	.	90*
COc1cc2cnc(-c3ccccc3)c(-c3ccc(C(F)(F)F)cc3)c2cc1OC	i	100*	1	101*
CNCC(Cc1ccccc1)NCC(CC1CCCCC1)NCCCc1ccccc1 (stereo not given)	.	85*	.	82
CN(C)c1ccc(/C=C/c2cccc[n+]2[O-])cc1	0	.	13*	.
CC(C)CC(CO)N1CCN(CCCc2ccccc2)CCC1=O (stereo not given)	.	4	.	5
O=C([O-])c1ccccc1-[n+]1c(-c2ccccc2)cc(-c2ccccc2)cc1-c1ccccc1	-1	98*	1	98*
CCc1ccc(OCC(O)CN2CCC(CN3C(=O)c4cccc5cccc(c45)C3=O)CC2)cc1 (stereo not given)	0	80	.	85*
CCc1ccccc1NS(=O)(=O)c1ccc(SC)cc1	3	95*	.	89*
O=C(NNC(=S)NC1CCCCC1)c1sc2ccccc2c1Cl	-5	-7	0	44
O=S(=O)(Nc1nc2c(s1)CCCC2)c1ccc2ccccc2c1	17*	.	.	.
Cc1cccc(Cn2nnc3c2C(=O)c2ccccc2C3=O)c1	-1	69	.	86*
O=C1C=C(c2ccccc2Oc2ccccc2)CC(c2ccc3c(c2)OCO3)C1 (stereo not given)	.	1	.	17
SMILES	BH1578 lux ind	RN4220 kill	TcdB GH inh	ugtP null kill
COc1ccc(C(=O)/C=C/c2ccc(O)cc2)c2c1CC(O)C(C)(C)O2 (stereo not given)	0	2	23*	13
COc1ccc(Cl)cc1NC(=S)NC1CCCC1	0	3	15*	-3
Cc1cc(NCCCN2CCOCC2)n2ncc(-c3ccc(Cl)cc3)c2n1	i	-10	.	-2
CCOC(=O)NN=C(C)c1ccc([N+](=O)[O-])o1	.	13	.	21
CCC1OC(=O)C(C)C(OC2C[C@@](C)(OC)C(O)C(C)O2)C(C)C(OC2OC(C)CC(N(C)C)C2O)[C@](C)(O)CC(C)C(=NOCOCCOC)C(C)C(O)[C@]1(C)O (stereo not given in full)	.	100*	.	100*
CC(C)c1ccc(NC(=S)Nc2ccc(OC(F)(F)F)cc2)cc1	0	2	2	-18
CN1CCN(c2ccc([N+](=O)[O-])c3no[n+]([O-])c23)CC1	3	56	1	98*
COc1cccc(C(=O)Nc2nnc(-c3ccc(F)cc3)o2)c1	.	42	-1	23
O=C(NCc1ccco1)C(C(=O)c1ccc(F)cc1)n1ccccc1=O (stereo not given)	0	3	3	7
COc1ccccc1OC(=O)CCN1c2ccccc2Sc2ccccc21	0	-4	.	1
CC(=O)Oc1c(C)c2c3c(c1OC(C)=O)[C@@H](C)CC[C@@H]3[C@@H](C)C[C@H]2C=C(C)C	i	-10	1	86*
